Measurements reported in PubChem BioAssay (NCI).
This is part of a sample that, as a whole, favours compounds with a hit. Of some 83,000 tested, about 20% had one in any assay.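 Method: cells in 96-well plates; compound added at one concentration; 48 h incubation; percent growth measured; values under 10 scored active.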 A number with no mark means an inactive call. Active and inactive are the calls of the source.

tested on: HL-60(TB) leukemia; test: NCI-60 one-dose screen, 48 h (100 = growth as untreated, 0 = no growth, -100 = all killed); conditions: 10 µM unless noted

SMILES | growth
CC/C=C\C[C@@H]1C/C=C2/C(=O)C=C[C@H]2C/C=C\CCCC(=O)O1 | -26% (active)
Cc1cnc(/C=N\NC(N)=S)c2cccc(N)c12 | -29.7% (active)
COc1cc(NC(=O)c2cccc(-c3cc(=O)c4c(OC)c(OC)c(OC)cc4o3)c2)cc(OC)c1OC | 36%
CCCCCCCCCCCCOC(=N)N(C)C | 91.9%
CCCCCCc1cc2cc(-c3nc4ccccc4[nH]3)c(=Nc3ccccc3C)oc2cc1O | 12.2%
O=C(Nc1ccc(C2=NCCCN2)cc1)c1ccc(C(=O)Nc2ccc(C3=NCCCN3)cc2)nc1 | 79%
BrC1=C(Br)C(Br)(Br)C(Br)=C1Br | 27.4%
CC(=O)Nc1ccc(S(=O)(=O)N/N=C\c2ccc(Cl)c(Cl)c2)cc1 | 1.93% (active)
O=c1c2cc(C(F)(F)F)ccc2sc2c(NCCCNCCO)nc3ccccc3c12 | -19% (active)
COC(=O)c1ccc2[nH]c(O)c(C(=Nc3ccc(N(C)C(=O)CN4CCN(C)CC4)cc3)c3ccc(N)cc3)c2c1 | 110%
COc1cc2nccc(Oc3ccc(NC(=O)C4(C(=O)Nc5ccc(F)cc5)CC4)cc3)c2cc1Oc1ccc(N)cn1 | 22.9%
COc1cc(C(=O)N2CCN(c3cc4c(cc3F)c(=O)c(C(=O)NO)cn4C3CC3)CC2)cc(OC)c1OC | 101%
Cc1ccc(-c2noc(C)n2)cc1 | 100%
CC(C)(C)n1cc(-c2ccnc(NCCCNS(=O)(=O)c3cccc4ccccc34)c2)c(-c2cccc(O)c2)n1 | 25.4%
